The source made the active and inactive calls.

This passage reports composite z-score and composite Z-score results from PubChem BioAssay.

Experiment [1] addresses Albumin (Bos taurus) (UniProt P02769). The experiment is described as follows: bovine serum albumin binders on microarray, profiling panel, artefact control for SMM control protein annotation, biochemical, small-molecule microarray, Alexa647 label, 635/667 nm fluorescence (AID 1118).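 Note: score merges 667 nm emission intensity and signal-to-noise per printed compound spot.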 As to conditions: BSA-A647 binding, fluorescence 635 nm, higher = more signal.
The nature of experiment [2]: small-molecule microarray binders of probe aXIP, primary screen, biochemical, NeuroSMM set, 635/667 nm fluorescence (AID 1119).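 Note: probe is the protein aXip251-270 applied at 1 µg/mL to compound-printed slides; binding of probe to printed compounds measured as 667 nm fluorescence plus signal to noise.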 The conditions noted are these: higher = more signal, called active from +8 up or from −8 down.
Experiment [3] in a line: small-molecule binders of probe aNOTCH3, primary screen, biochemical, small-molecule microarray, 635/667 nm fluorescence (AID 1120).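 Note: probe is a biotin-tagged antibody raised against NOTCH3 rather than NOTCH3 protein; score merges spot fluorescence near 667 nm with spot signal to noise.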 As to conditions: higher = more signal.
The nature of experiment [4]: small-molecule binders of probe aNOTCH2, primary screen, biochemical, small-molecule microarray, 635/667 nm fluorescence (AID 1121).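 Note: score merges feature fluorescence read at 667 nm with its signal to noise.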 The conditions noted are these: higher = more signal.
The target in experiment [5] is Carbonic anhydrase 2 (Homo sapiens) (UniProt P00918). Kind of experiment: CAII small-molecule binders, profiling panel, biochemical, small-molecule microarray, Alexa647-labelled CAII (AID 1122). The conditions noted are these: CAII-A647 binding fluorescence, higher = more signal.
Experiment [6] can be described thus: COS7 lysate on small-molecule microarray, probe aHis, 635 nm (AID 1123).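 Note: z-score combines 667nm fluorescence intensity with signal-to-noise per printed compound spot.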 As to conditions: COS7 cell lysate, fluorescence, higher = more signal.
The nature of experiment [7]: compound binding in COS7 lysate, probe aLAP1, primary screen, cell lysate, small-molecule microarray (AID 1124).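 Note: lysate comes from COS7 cells expressing LAP1 and is applied at 0.3 µg/mL; score merges spot fluorescence near 667 nm with signal-to-noise over triplicate slides.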 The conditions noted are these: probe aLAP1, fluorescence, higher = more signal.
In experiment [8] the test system is Sam68 (KHDRBS1). The experiment is described as follows: Sam68 small-molecule binders, primary screen, biochemical, small-molecule microarray, 635 nm fluorescence (AID 1125).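 Note: score merges 667 nm channel intensity with signal to noise over triplicate slides.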 As to conditions: small-molecule microarray binding, higher = more signal.
In experiment [9] the test system is Chordin-like protein 2 (CHRDL2). Kind of experiment: CHRDL2 small-molecule binders, primary screen, biochemical, small-molecule microarray, 635 nm fluorescence (AID 1126).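 Note: printed compound slides probed with Chrdl2 protein at 4 µg/mL for 1 h at 4 C; score merges 667 nm emission intensity with signal to noise over three replicate slides.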 As to conditions: small-molecule microarray binding, fluorescence 635 nm; higher = more signal.
The target of experiment [10] is Concanavalin-A (Canavalia ensiformis) (UniProt P02866). The experiment is described as follows: ConA small-molecule binders, primary screen, artefact control for SMM control protein annotation, biochemical, small-molecule microarray, Alexa647 label, 635 nm (AID 1127).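 Note: z combines 667 nm emission intensity with signal-to-noise across three replicate slides.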 As to conditions: ConA-A647 binding fluorescence, higher = more signal.
Sequence of Concanavalin-A (Canavalia ensiformis) (P02866 whole entry, looked up): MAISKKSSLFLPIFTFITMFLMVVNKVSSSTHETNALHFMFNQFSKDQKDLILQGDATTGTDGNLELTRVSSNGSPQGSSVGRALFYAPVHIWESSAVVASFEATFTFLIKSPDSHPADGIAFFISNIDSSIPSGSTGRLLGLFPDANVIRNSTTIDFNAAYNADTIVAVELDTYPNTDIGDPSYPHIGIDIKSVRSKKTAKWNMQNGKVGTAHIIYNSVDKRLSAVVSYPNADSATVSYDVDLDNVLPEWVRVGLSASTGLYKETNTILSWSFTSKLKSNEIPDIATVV

Sequence of Albumin (Bos taurus) (P02769 whole entry, looked up): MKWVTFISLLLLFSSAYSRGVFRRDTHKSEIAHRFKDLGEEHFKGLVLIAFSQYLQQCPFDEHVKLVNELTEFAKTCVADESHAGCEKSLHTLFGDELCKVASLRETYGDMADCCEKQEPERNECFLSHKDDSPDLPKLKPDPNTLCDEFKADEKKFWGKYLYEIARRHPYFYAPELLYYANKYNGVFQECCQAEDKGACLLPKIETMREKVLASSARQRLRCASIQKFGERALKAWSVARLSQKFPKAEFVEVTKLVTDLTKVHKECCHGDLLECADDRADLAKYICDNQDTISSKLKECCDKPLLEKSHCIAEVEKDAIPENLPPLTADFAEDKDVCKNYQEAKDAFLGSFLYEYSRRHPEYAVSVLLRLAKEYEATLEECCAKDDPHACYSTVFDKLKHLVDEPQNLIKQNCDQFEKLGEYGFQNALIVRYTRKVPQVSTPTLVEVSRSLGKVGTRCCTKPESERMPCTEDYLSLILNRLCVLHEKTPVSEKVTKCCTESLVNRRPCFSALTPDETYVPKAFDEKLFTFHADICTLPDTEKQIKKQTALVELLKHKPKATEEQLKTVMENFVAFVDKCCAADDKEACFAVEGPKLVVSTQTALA

`COCCOC(=O)N1C(=O)[C@@]2(c3cc(C#CCC(C(=O)OC)C(=O)OC)ccc31)[C@H](c1ccc(O)cc1)N1[C@H](c3ccccc3)[C@H](c3ccccc3)OC(=O)[C@H]1[C@@H]2C(=O)Nc1nc2ccccc2s1`: the composite z-score is 0.703 in [1]; 0.146 in experiment [3]; -0.126 in experiment [4]; 0.342 in experiment [5]; 1.17 in experiment [6]; 0.447 in experiment [7]. The composite z-score worked out at 1.3 in experiment [8], 0.627 in experiment [9] and 1.15 in experiment [10]. Besides, the composite Z-score in experiment [2] is 0.179 (inactive).
As for `COc1cc(OC)c(C(O)C2C=CC3C(=O)N(c4ccccc4)C(=O)C3N2Nc2ccc(C(C)C)cc2)cc1Br` (stereo not given), the composite z-score in [1] amounted to 0.971; in experiment [3] it was 0.274; in experiment [4] it was 0.236; in experiment [5], 0.426; in [6] it was 2.76; in [7], 0.231. Besides, the composite z-score in experiment [8] worked out at 1.28; in experiment [9] it was 0.1; in [10], 1.07. Further, the composite Z-score in [2] is -0.382 (inactive).
Regarding `C=C(CCCC)/C(=C/C[C@H](OC(=O)c1ccncc1)c1ccc(OCCO)cc1)c1cnc2ccccc2c1`, the composite z-score was 0.667 in experiment [1]; 0.0533 in experiment [3]; -0.0891 in experiment [4]; 0.755 in [5]; 1.74 in experiment [6]; 0.111 in experiment [7]. Further, the results for the composite z-score in [8], in [9] and in experiment [10] were 1.31, 1.11 and 1.13, respectively. In addition, in [2], the composite Z-score is -0.0072 (inactive).
As for `C[N+](C)(C)CCCC[C@@H]1NC(=O)[C@@H]2C[C@H](C(=O)NCc3ccc(F)cc3)[C@H](c3ccc(O)cc3)N2C1=O`, the composite z-score in experiment [1] was -0.635; in experiment [3] it was -0.307; in experiment [4] it was -0.0662; in experiment [5], 0.413; in experiment [6], 0.933; in experiment [7], 0.873. The composite z-score was -0.636 in experiment [8], 0.189 in [9] and 0.607 in experiment [10]. In experiment [2], the composite Z-score was -0.43 (inactive).
`Cc1ccc(F)cc1S(=O)(=O)N[C@H]1CCN(Cc2ccc(OC(C)C)cc2)C1`: the composite z-score in [1] is -0.052; in [3] it was -0.0244; in [4], -0.19; in experiment [5], 0.231; in [6], 1.89; in experiment [7], 0.659. Also, the composite z-score was 0.65 in experiment [8], 0.544 in experiment [9] and -0.201 in experiment [10]. In addition, the composite Z-score in experiment [2] was -0.058 (inactive).
As to `C[C@@H]1ON(c2ccccc2)[C@H](c2ccccc2)[C@H]1C(=O)O`, the composite z-score in [1] was -0.189; in [3], -0.0971; in experiment [4] it was -0.0846; in experiment [5], 0.685; in experiment [6], -0.0056; in experiment [7] it was 0.361. The composite z-score in [8] was 0.0005; in experiment [9], 0.204; in experiment [10], -0.0755. Besides, the composite Z-score in experiment [2] was -0.107 (inactive).
Regarding `COc1cc(C(O)C2C=CC3C(=O)N(c4ccccc4)C(=O)C3N2Nc2ccccc2F)cc(OC)c1OC` (stereo not given), the composite z-score in experiment [1] came to 0.834; in experiment [3], 0.0436; in experiment [4], 0.0409; in [5], 0.648; in experiment [6], 3.14; in experiment [7] it was 0.443. For the same compound, the composite z-score in experiment [8] was 1.32; in experiment [9], -0.755; in experiment [10], 1.1. Also, the composite Z-score in [2] was 0.0894 (inactive).
As for `Cc1ccc(S[C@]2(C(=O)NCC(F)(F)F)CC(=O)N(Cc3ccccc3C(F)(F)F)[C@@H]2c2ccc(CO)cc2)cc1`, the composite z-score in [1] was -0.0912; in [3], -0.233; in experiment [4] it was -0.0861; in experiment [5], 0.653; in experiment [6] it was 1.24; in experiment [7], 1.26. For the same compound, the values for the composite z-score in [8], in [9] and in experiment [10] were -0.556, -1.45 and -0.87, respectively. Further, in [2], the composite Z-score is 0.0348 (inactive).
`COC(=O)C1=CC(CCCO)=CC(c2cccs2)N(Cc2cc3c(cc2Br)OCO3)C=C1C(=O)OC` (stereo not given): the composite z-score in experiment [1] was 0.739; in experiment [3], 0.062; in [4], -0.0645; in experiment [5] it was 0.769; in experiment [6], 2.43; in [7], 0.0385. For the same compound, the results for the composite z-score in [8], in experiment [9] and in [10] were 1.3, 0.249 and 1.21, respectively. For the same compound, the composite Z-score in [2] is 1.26 (inactive).
As for `CCOC(=O)C1=CCC(c2cc3ccccc3[nH]2)N(CCN2CC(C(=O)OCC)=CCC2c2cc3ccccc3[nH]2)C1` (stereo not given), the composite z-score is 0.656 in experiment [1]; 0.15 in [3]; -0.108 in [4]; 0.521 in experiment [5]; 4.05 in experiment [6]; 0.674 in [7]. Besides, the composite z-score in experiment [8] stood at 1.29; in experiment [9], 0.106; in experiment [10] it was 1.14. Further, the composite Z-score in experiment [2] is 0.0551 (inactive).
As for `CN1C(=O)C2C(C1=O)C1C=C(c3ccc(CO)cc3)C2C(C2CC2)N1C` (stereo not given), the composite z-score is 0.876 in [1]; -0.0947 in experiment [3]; -0.0859 in experiment [4]; 0.431 in [5]; -0.415 in [6]; -0.0324 in experiment [7]. Besides, the composite z-score stood at 0.164 in experiment [8], 0.0323 in [9] and 0.0875 in experiment [10]. Besides, in [2], the composite Z-score was 0.111 (inactive).
As to `O=C1O[C@H](c2ccccc2)[C@H](c2ccccc2)N2[C@H]1[C@@H](C(=O)O)[C@]1(C(=O)Nc3ccc(C#CCCO)cc31)[C@H]2c1ccc(OCCO)cc1`, the composite z-score in [1] came to 0.316; in [3] it was 0.0026; in experiment [4], 0.015; in [5], 0.596; in [6], 2.2; in experiment [7], 1.38. The results for the composite z-score in experiment [8], in experiment [9] and in experiment [10] were 1.08, 1.11 and 0.891, respectively. In experiment [2], the composite Z-score is 0.0388 (inactive).
For `COCCOC(=O)N1C(=O)[C@@]2(c3cc(C#CCCO)ccc31)[C@H](c1ccc(OCCO)cc1)N1[C@H](c3ccccc3)[C@H](c3ccccc3)OC(=O)[C@H]1[C@@H]2C(=O)N1CCCCCCC1`, the composite z-score was -0.226 in [1]; 1.26 in experiment [3]; 0.675 in experiment [4]; 0.67 in experiment [5]; 2.7 in experiment [6]; 1.95 in experiment [7]. For the same compound, the composite z-score in experiment [8] was 1.33; in experiment [9] it was 1.43; in [10], 1.13. The composite Z-score in [2] is 2.1 (inactive).
For the compound `C=C(COC)C(=O)CC[C@H](OC(=O)c1cccnc1)c1ccc(OCCO)cc1`, the composite z-score in experiment [1] is -0.286; in experiment [3] it was 0.201; in [4], -0.128; in experiment [5], 0.665; in experiment [6], 0.709; in experiment [7] it was 1.53. Also, the composite z-score in experiment [8] came out at 1.14; in experiment [9], 0.563; in experiment [10], 0.293. The composite Z-score in experiment [2] was 0.509 (inactive).
